Screening data as filed in PubChem.
Sfp PPTase inh: Sfp phosphopantetheinyl transferase inhibition. AID 1490. 3.5% of 310,000 active. Biochemical Sfp PPTase activity, qHTS. Q9F4F7. Potency, µM, hits mostly inhibitors;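 further: the enzyme is Sfp with the accession as filed and its product quenches rhodamine fluorescence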
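After 15 min at room temperature with compound, 15 nM Sfp received 5 uM rhodamine-CoA plus 12.5 uM BHQ-2-ybbR (50 mM Hepes pH 7.6, 10 mM MgCl2). Rate came from the fluorescence difference over 30 min, ex 525/em 598 nm.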
G9a block: blocks human histone lysine methyltransferase G9a; Q96KQ7; G9a H3K9 monomethylation, AlphaScreen, 2 h; Potency, µM (series often up to 102 µM), actives largely listed as inhibitors; 8.8% of 350,000 active; further: nearly all actives have a fitted effect of over 75% in size
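Quantitative HTS format: methyltransferase activity on a biotin-tagged H3K9 peptide is measured by AlphaScreen, using a rabbit anti-monomethyl-H3K9 antibody with streptavidin donor and anti-IgG acceptor beads. Final levels are 20 nM enzyme, 500 nM peptide, 20 uM SAM; 2 h RT.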
L3MBTL1 inh: L3MBTL1 (human) inhibition; Q9Y468; AID 485360; Potency, µM (top dose mostly 57.1 µM), usual class: inhibitors; AlphaScreen L3MBTL1–H3K9me1 peptide binding; 0.66% of 230,000 active; further: nearly all actives have a fitted effect of over 60% in size
Target sequence (Q9Y468 whole entry, looked up): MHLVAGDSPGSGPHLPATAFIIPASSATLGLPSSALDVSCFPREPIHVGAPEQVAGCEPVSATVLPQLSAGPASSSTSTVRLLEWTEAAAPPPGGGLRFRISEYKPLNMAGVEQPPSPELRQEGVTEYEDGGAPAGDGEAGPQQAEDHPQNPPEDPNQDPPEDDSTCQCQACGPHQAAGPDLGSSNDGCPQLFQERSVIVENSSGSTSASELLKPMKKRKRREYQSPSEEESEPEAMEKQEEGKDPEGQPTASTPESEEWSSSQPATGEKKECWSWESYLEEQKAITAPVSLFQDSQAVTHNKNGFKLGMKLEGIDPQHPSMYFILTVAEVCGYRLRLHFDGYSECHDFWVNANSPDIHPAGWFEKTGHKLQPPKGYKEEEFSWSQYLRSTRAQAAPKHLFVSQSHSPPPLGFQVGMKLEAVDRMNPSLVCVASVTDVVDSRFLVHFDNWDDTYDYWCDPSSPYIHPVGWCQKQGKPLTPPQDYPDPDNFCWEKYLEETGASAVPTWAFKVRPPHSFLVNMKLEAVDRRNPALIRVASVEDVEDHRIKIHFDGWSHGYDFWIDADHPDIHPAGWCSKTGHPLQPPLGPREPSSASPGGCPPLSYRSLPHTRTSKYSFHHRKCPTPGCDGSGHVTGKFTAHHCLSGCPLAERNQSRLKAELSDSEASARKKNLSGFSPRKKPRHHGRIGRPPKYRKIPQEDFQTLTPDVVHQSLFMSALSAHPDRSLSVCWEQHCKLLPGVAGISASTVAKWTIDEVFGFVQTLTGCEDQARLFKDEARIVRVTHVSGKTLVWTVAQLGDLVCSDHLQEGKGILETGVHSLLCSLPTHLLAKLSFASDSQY
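AlphaScreen proximity signal between nickel-chelate acceptor and streptavidin donor beads (final 10 ug/mL) reports binding of 50 nM L3MBTL1 to 75 nM biotin-H3 K9me1 peptide; complex incubated with compounds 30 min at room temperature; cefsulodin titration as control.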
JMJD2A Tudor: JMJD2A Tudor domain (human) inhibition; AlphaScreen JMJD2A-Tudor / H3K4me3 peptide binding; Potency, µM (highest dose often 114 µM), hits mostly inhibitors; 4.4% of 390,000 active; AID 504339; further: nearly all actives have a fitted effect of over 50% in size
HP1b chromo inh: blocks HP1-beta chromodomain binding to methylated histone tails. Potency, µM (doses to about 114 µM), usual class: inhibitors. P83916. 0.56% of 390,000 active. AlphaScreen HP1-beta / biotin-H3K9me3 peptide binding; further: nearly all actives have a fitted effect of over 70% in size
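Compound inhibition of the preformed complex between 50 nM HP1-beta and 50 nM biotinylated H3K9me3 peptide was read by AlphaScreen. Buffer was PBS pH 7.4 with 0.01% Tween-20. Incubations ran 30 min at room temperature, with 10 ug/mL donor/acceptor beads.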
BAZ2B block: BAZ2B (human) inhibition; AID 504333; AlphaScreen BAZ2B-H3K14Ac peptide displacement; Q9UIF8; 4.4% of 360,000 active; Potency, µM (doses to about 114 µM), hits mostly inhibitors; further: nearly all actives have a fitted effect of over 60% in size
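Inhibition is scored as reduced AlphaScreen emission. The BAZ2B/b-H3(5-23)K14Ac complex (50 nM each) in PBS pH 7.4, 0.01% Tween-20 meets compound (up to 110 uM) for 30 min at RT before bead addition.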
Each line names hits and unclear results; the compound was inactive in the other large screens. Compounds with a hit are over-represented: about 12% of the library has one in this group of screens. The call rests on the fitted dose curve; in most records, active means well fitted curve in the direction sought with a large enough effect; inconclusive means small, poorly fitted or top-dose-only effect, or another doubt; inactive means no such curve, though single readings can be large; an effect the other way counts as inactive or inconclusive.

C#CCOCCOCCOCCNc1nc(N2CCN(C(=O)CCCCCCCCCCNC(=O)[C@H]([C@@H](C)CC)n3cc(CCCCCN)nn3)CC2)nc(N2CCN(C(=O)CCCCCCCCCCNC(=O)[C@H](CO)n3cc(CCCCCN)nn3)CC2)n1	JMJD2A Tudor inconclusive, BAZ2B block inconclusive (no result: Sfp PPTase inh)
CCC/C(O)=C1\C(=O)CC(c2ccccc2)CC1=NC(C)C(=O)O (stereo unspecified)	none
COC(=O)c1c(-c2ccccc2)csc1NC(=O)C1CC=CCC1C(=O)O (stereo unspecified)	G9a block 45µM, JMJD2A Tudor 50µM, HP1b chromo inh inconclusive, BAZ2B block inconclusive
Cc1cc(C)n(C(C)CC(=O)Nc2ccc(Cl)cc2C)n1 (stereo unspecified)	none (no result: Sfp PPTase inh, L3MBTL1 inh)
CCCc1cc(=O)oc2c(CN3CCCC3)c(O)c(Cl)cc12	none
CCOC(=O)c1c(C)oc2c1c1c(c3ccccc32)OCN(CCCC(=O)O)C1	G9a block 8.9µM, JMJD2A Tudor inconclusive, BAZ2B block inconclusive
Cc1nn(-c2ccccc2)c2sc(C(=O)Nc3cccc(O)c3)cc12	none (no result: Sfp PPTase inh, L3MBTL1 inh)
Cc1ccc(NC(=O)CCS(=O)(=O)c2cccc3nsnc23)c(C)c1	none (no result: Sfp PPTase inh, L3MBTL1 inh)
S=C1NC2=C(CCC/C2=C\c2ccccc2)C(c2ccccc2)N1 (stereo unspecified)	Sfp PPTase inh 22µM, G9a block 8.9µM, JMJD2A Tudor inconclusive, BAZ2B block inconclusive
CCN(CC(=O)NCc1cccs1)C(=O)CCC(=O)c1ccc(F)cc1	G9a block inconclusive (no result: Sfp PPTase inh)
